# Source: PubChem BioAssay
# An excerpt weighted towards active compounds, which were near 1.3% of everything screened.
# PfHsp40 rescue: rescue of yeast from PfHsp40 toxicity, primary screen, S. cerevisiae, ATP luminescence; S. cerevisiae expressing PfHsp40, growth rescue; AID 504582, 2011; growth rescue, % at 12.5 µM; actives 0.68% (n = 340,000); in the data active = growth rescue above about 28%, passing the limit was not always enough;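 note: yeast W303a lacking pdr1 and pdr3 grown in galactose medium; growth measured after three days at 30 °C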
# MazEF act: activators of E. coli MazEF toxin-antitoxin RNase, primary screen, biochemical, fluorescence, uHTS; Endoribonuclease toxin MazF (Escherichia coli (strain K12)), P0AE70; FAM/BHQ RNA-DNA oligo cleavage fluorescence, 5 h; activation, % at 20 µM; actives 0.32% (n = 350,000); in the data active = activation above about 50%
# Mtb hypoxia inh: PubChem AID 1159583. M. tuberculosis hypoxia-regulated fluorescent reporter, fluorescence. fluorescence inhibition, % (no concentration beside the values). actives 0.1% (n = 300,000); in the data active = fluorescence inhibition mostly above about 23%, no sharp cut-off; inactive = mostly below about 17%
# Sa ugtP lethal: growth inhibition of ugtP-null S. aureus, primary screen, RN4220 ugtP deletion, OD600 | actives 0.54% (n = 330,000) | AID 1259309, 2017 | growth inhibition, % (concentration not given with the values) | 16 h; in the data active = growth inhibition above about 68%;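 note: plate controls were untreated wells for no effect and antibiotic for full effect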
# Sa RN4220 lethal: growth inhibition of S. aureus RN4220, primary screen, OD600. 16 h. inhibition, % (test concentration not listed). actives 0.33% (n = 330,000). AID 1259311, 2017; in the data active = inhibition above about 85%;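 note: plate controls were untreated cells for no effect and reference antibiotic for full effect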
# TcdB GH inh: TcdB glycohydrolase inhibitors, primary screen, biochemical, single point, plate reader; TcdB glycohydrolase enzymatic assay; Toxin B (Clostridioides difficile), P18177; inhibition, % at 9.99 µM; actives 0.24% (n = 350,000); AID 652162, 2013; in the data active = inhibition above about 10%
# Target sequence (P18177 whole entry, looked up): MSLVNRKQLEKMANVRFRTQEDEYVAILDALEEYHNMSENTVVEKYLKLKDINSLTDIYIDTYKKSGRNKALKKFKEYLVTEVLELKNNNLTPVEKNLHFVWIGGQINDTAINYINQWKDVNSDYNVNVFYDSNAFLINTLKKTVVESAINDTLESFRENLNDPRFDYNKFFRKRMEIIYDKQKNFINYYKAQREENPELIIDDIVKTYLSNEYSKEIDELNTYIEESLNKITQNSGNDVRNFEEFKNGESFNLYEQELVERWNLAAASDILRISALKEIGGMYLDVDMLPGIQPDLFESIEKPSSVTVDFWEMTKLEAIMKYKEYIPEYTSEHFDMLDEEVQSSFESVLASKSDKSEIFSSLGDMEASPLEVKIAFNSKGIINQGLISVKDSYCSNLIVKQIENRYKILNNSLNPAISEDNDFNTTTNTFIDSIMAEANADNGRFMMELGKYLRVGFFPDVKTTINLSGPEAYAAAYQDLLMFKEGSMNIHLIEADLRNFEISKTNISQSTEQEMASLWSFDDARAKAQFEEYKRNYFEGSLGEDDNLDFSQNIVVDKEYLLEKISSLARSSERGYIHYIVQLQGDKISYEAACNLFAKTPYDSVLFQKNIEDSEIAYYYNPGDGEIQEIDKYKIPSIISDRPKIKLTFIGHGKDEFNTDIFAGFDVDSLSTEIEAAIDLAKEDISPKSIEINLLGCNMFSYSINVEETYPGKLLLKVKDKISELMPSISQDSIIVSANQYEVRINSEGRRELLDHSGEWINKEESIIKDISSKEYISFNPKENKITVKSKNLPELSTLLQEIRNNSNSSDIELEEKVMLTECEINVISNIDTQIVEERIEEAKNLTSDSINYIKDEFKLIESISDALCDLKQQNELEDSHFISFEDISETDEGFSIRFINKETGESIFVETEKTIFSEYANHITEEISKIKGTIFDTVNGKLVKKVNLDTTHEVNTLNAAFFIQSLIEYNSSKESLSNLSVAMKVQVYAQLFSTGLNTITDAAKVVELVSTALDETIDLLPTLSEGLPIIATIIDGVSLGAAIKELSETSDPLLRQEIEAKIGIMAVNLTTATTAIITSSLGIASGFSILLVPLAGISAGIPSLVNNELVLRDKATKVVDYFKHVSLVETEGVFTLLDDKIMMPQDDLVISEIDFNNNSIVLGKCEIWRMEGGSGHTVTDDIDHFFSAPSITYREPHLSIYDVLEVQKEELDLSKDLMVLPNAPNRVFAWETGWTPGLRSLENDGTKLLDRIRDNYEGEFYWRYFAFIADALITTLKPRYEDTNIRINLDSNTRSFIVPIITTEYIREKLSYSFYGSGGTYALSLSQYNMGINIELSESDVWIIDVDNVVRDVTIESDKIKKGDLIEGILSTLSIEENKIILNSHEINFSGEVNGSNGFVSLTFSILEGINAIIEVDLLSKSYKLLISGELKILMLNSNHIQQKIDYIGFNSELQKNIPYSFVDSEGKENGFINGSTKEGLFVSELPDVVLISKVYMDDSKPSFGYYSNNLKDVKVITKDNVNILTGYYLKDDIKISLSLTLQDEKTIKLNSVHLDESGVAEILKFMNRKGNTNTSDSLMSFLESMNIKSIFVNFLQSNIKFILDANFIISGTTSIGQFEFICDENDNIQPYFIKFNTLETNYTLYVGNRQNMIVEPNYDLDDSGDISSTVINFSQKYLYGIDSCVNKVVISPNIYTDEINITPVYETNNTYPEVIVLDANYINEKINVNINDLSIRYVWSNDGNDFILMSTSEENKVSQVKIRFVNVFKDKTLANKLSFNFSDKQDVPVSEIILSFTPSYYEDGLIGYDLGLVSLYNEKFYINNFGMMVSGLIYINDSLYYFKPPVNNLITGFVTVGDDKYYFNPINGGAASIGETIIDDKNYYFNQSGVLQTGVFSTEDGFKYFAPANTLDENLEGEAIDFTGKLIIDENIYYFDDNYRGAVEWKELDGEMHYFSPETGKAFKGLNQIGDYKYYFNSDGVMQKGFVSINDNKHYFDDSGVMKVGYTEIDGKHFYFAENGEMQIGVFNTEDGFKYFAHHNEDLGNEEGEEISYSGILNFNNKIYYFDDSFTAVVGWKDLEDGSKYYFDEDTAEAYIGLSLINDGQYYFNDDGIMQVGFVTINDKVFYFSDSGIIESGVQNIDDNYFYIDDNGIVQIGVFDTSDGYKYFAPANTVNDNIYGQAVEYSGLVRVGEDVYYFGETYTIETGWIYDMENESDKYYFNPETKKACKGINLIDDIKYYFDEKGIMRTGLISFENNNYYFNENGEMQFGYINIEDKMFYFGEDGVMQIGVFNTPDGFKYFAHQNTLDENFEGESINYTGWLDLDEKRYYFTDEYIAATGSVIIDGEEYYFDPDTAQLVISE
# * hit, by the source's call; i = inactive; nt = not tested or not shown; + = active, no number.
SMILES,PfHsp40 rescue,MazEF act,Mtb hypoxia inh,Sa ugtP lethal,Sa RN4220 lethal,TcdB GH inh
C=CCN1C(=O)/C(=C\C=C2\N(C)c3ccccc3C2(C)C)SC1=S,1,i,nt,nt,nt,0
O=C(N/N=C/c1ccncc1)c1cc2ccccc2cc1O,187*,-1,nt,nt,nt,0
CNc1ccc(C=C2C=Cc3ccccc32)cc1,172*,9,2,77,20,-6
CCCNC(=O)Nc1ccc2c(c1)C(=O)N(C)[C@@H]1CC[C@H](CC(=O)NC3CCC3)O[C@H]1CO2,nt,nt,nt,nt,nt,19*
COc1cccc(CN2CC3(CCN(C)CC3)c3c(n(C)c4cc(OC)ccc34)[C@@H]2CO)c1,nt,nt,nt,nt,nt,-3
Cc1ccc([C@H]2C(C(=O)O)=CC[C@@H](c3cccc(Cl)c3)N2S(=O)(=O)c2ccc(C)cc2)cc1,213*,-10,-2,13,18,0
COC(=O)c1ccc(Cn2cc(C(F)(F)F)ccc2=O)cc1,1,-4,14,1,-1,-1
O=c1[nH]c2cc3c(cc2cc1CN(Cc1ccccc1)Cc1nnnn1Cc1ccco1)OCCO3,0,49,-2,-8,-9,nt
CN(C)CC(=O)N1[C@H](C(=O)NC2CCCC2)[C@@H](CO)[C@@H]2Cn3c(ccc(-c4ccc(F)cc4)c3=O)[C@@H]21,nt,nt,nt,nt,nt,1
COc1ccc(S(=O)(=O)N2CCOCC2)cc1NC(=O)COC(=O)c1[nH]c(C)c(C(C)=O)c1C,18,13,6,4,3,13*
CC(=NNC(=O)CCCOc1ccc(Cl)cc1C)c1ccc(C)o1,nt,nt,8,1,2,nt
O=C1c2ccccc2NC(c2ccc(-c3ccc(F)cc3)o2)N1O (configuration not stated),168*,3,nt,nt,nt,1
O=C(NC(Nc1nc2ccc([N+](=O)[O-])cc2s1)(C(F)(F)F)C(F)(F)F)c1ccccc1Cl,0,2,25,99*,100*,0
CCCCC(=O)Nc1ccc(C(=O)Nc2ccc(OC)cc2[N+](=O)[O-])cc1,4,743*,16,0,2,0
Clc1ccc2c(NN=Cc3ccc(Br)cc3)ccnc2c1,nt,nt,7,101*,101*,nt
Oc1ccc(Cc2ccc(Cl)cc2)c(O)c1,0,-18,nt,nt,nt,10*
CCOC(=O)Cn1nc(-c2ccc(F)cc2)cc(Cc2ccccc2)c1=O,4,-5,-1,7,-2,0
COC(=O)C(=NNc1ccccc1OC)N1CCCc2ccccc21,nt,nt,-3,9,-1,nt
CNC(=O)C[C@@H]1CC[C@@H]2[C@H](COc3ccc(NS(=O)(=O)c4ccccc4C)cc3C(=O)N2C)O1,nt,nt,nt,nt,nt,15*
OCC#CCSc1nnc(-c2ccc(Br)cc2)o1,0,3,nt,5,7,nt
CN(C(=O)c1cccc(NC(=O)Cc2ccc(NC(=O)C3CCN(S(=O)(=O)c4cccc([N+](=O)[O-])c4)CC3)cc2)c1)C1CCCC1,120*,-14,-6,2,4,1
O=C(N/N=C/c1c(O)n(Cc2ccccc2)c(=O)c2ccccc12)c1cccnc1,431*,-23,12,7,51,-3
COc1ccc(C2=CC(=O)N(Nc3ccccc3)C2=O)cc1,nt,2,2,-6,3,1
O=C(Nc1ccc(Cl)c(Cl)c1)ON=Cc1ccncc1,nt,nt,5,101*,100*,nt
Cc1ccc(CSc2nnc(-c3ccncc3)n2CC2CCCO2)cc1 (configuration not stated),54*,-7,-10,4,3,nt
SMILES,PfHsp40 rescue,MazEF act,Mtb hypoxia inh,Sa ugtP lethal,Sa RN4220 lethal,TcdB GH inh
Cc1ccc(S(=O)(=O)Nc2cccnc2Oc2ccc(Cl)cc2)cc1,18,10,4,-3,4,14*
Cc1ccccc1/C=C1\SC(=S)N(/N=C/c2cc([N+](=O)[O-])ccc2O)C1=O,229*,-4,nt,nt,nt,0
O=C(Nc1ccc2c(c1)Cc1ccccc1-2)c1cc2ccccc2o1,-1,-4,4,1,4,nt
O=C(COC(=O)Cc1ccc(Cl)cc1)NCc1ccc(Cl)cc1,nt,6,nt,nt,nt,2
O=c1c2cc(Cl)ccc2nc(-c2ccccc2Cl)n1O,12,14,12,3,17,1
O=C1CC(c2ccccc2)c2cccc(F)c21 (configuration not stated),39*,10,18,6,4,1
O=C(/C=C/c1ccccc1Cl)NCCc1ccc(F)cc1,39*,5,-7,-6,-4,1
NS(=O)(=O)c1ccc(NC(=O)c2ccc3c(c2)OCO3)cc1,0,14,15,11,8,1
C[C@@H]1CN([C@@H](C)CO)C(=O)c2cccc(NC(=O)C3CCCCC3)c2O[C@@H]1CN(C)C(=O)Nc1ccc(C(F)(F)F)cc1,nt,nt,nt,nt,nt,0
Cc1nc2ccc3nc(NC(=O)c4ccc5c(c4)OCCO5)sc3c2s1,-1,-38,0,-3,4,nt
O=C(Nc1nnc(S(=O)(=O)Cc2ccc(F)cc2)s1)c1ccccc1F,45*,-6,4,0,11,0
CN(C)c1ccc(/C=C/[N+](=O)[O-])cc1,4,-14,nt,7,6,0
Cc1ccc(CS/C(Nc2ccccc2C)=C(\C#N)C(N)=O)c(C)c1,2,-2,6,95*,2,0
Nc1nonc1-n1nnc(C(=O)N/N=C/c2ccc3c(c2)OCO3)c1CSc1ccccc1,-1,72*,nt,nt,nt,2
CCN(c1cccc(C)c1)c1nc2ccsc2c(=O)s1,2,1,4,88*,-3,nt
CCCN(CC(=O)Nc1ccccc1C)C(=O)CCl,-1,2,35*,3,8,0
Cc1ccc(-c2ccc(C3[C@@H]4CN(Cc5cccc(F)c5)C[C@H]3N4)cc2)cc1 (some centres not stated),nt,nt,nt,nt,nt,-1
Cc1csc(NC(=O)c2nc3nccc(C)n3n2)n1,-1,-5,4,5,1,nt
CC(C)C#Cc1cnc2c(c1)C(=O)N([C@@H](C)CO)C[C@@H](C)[C@@H](CN(C)C(=O)Cc1ccncc1)O2,nt,nt,nt,nt,nt,0
CN(C)CCOc1ccc(-c2c(-c3ccsc3)sc3ccccc23)cc1,91*,-6,nt,nt,nt,2
COc1ccc(S(=O)(=O)Nc2ccc3c(c2)C(=O)N([C@@H](C)CO)C[C@@H](C)[C@@H](CN(C)CC2CC2)OCCCC[C@@H](C)O3)cc1,nt,nt,nt,nt,nt,0
O=C(COc1cccc(C(F)(F)F)c1)N1CCN(c2ccccc2O)CC1,-2,-15,-3,-1,5,2
CC(=NNC(=O)c1ccco1)c1ccc(NC(=O)c2ccc(F)cc2)cc1,nt,nt,3,5,0,nt
COc1ccc(N=Nc2c(C)n[nH]c2C)cc1,0,13,7,7,4,1
